In PubChem BioAssay (EPA / NIEHS):
The source made the active and inactive calls. The calls were made as follows: active = hit-call score of the fitted dose curve at least 0.9, where 1 is the maximum; inactive = score below 0.9.

Experiment: ATG_CMV_CIS: Attagene CIS-FACTORIAL HepG2 Assay for human CMV (Internal Marker) (AID 2282928);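 also: endpoint acts as a background internal control marker rather than a target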
Conditions: HepG2 CMV promoter reporter, transcription factor profiling; actives raise or lower the signal
Method: ATG_CIS is a cell-based, multiplexed-readout assay that uses HepG2, a human liver cell line, with measurements taken at 24 hours after chemical dosing in a 24-well plate.ATG_CMV_CIS is one of 52 assay component(s) measured or calculated from the ATG_CIS assay. It is designed to make measurements of mRNA induction, a form of inducible reporter, as detected with fluorescence intensity signals by Reverse transcription polymerase chain reaction (RT-PCR) and Capillary electrophoresis technology.Data from the assay component ATG_CMV_CIS was analyzed into 1 assay endpoint. This assay endpoint, ATG_CMV_CIS, was analyzed with bidirectional fitting relative to DMSO as the negative control and baseline of activity. Using a type of inducible reporter, measures of mRNA for gain or loss-of-signal activity can be used to understand the background control at the transcription factor-level as they relate to the gene . Furthermore, this assay endpoint can be referred to as a secondary readout, because this assay has produced multiple assay endpoints where this one serves a background control function. To generalize the intended target to other relatable targets, this assay endpoint is annotated to the background measurement intended target family, where the subfamily is internal marker.
Human liver HepG2 cells are transiently transfected with multiple reporter transcription units (MRTUs) in 6-well plates using FuGene 6 reagent (Roche; 3 ml FuGene/1 mg DNA). The MRTU constructs are regulated by a cis-regulating element (promoter). […] A major difference between the CIS and TRANS system is that in CIS activities of endogenous TFs are measured, whereas the TRANS assay evaluates changes in activities of exogenous, chimeric NR-Gal4 proteins. […] At the end of 24 hour incubation, total RNA was isolated using TriZol reagent (Invitrogen). The isolated RNA is then reverse-transcribed using oligo(dT) primer and Mo-MLV reverse transcriptase (Invitrogen) with DNAse I (Ambion) treatment for 30 min. The one-tenth of the produced cDNA was amplified by PCR using Taq DNA polymerase (Invitrogen) and two reporter sequence-specific primers. The PCR products were fluorescently labeled by primer extension with 6-arboxyfluorescein (6-FAM) 5'-labeled reporter sequence-specific primer (2 min at 95 C, 20 s at 68 C and 10 min at 72 C) and these products were digested with 5U of HpaI (New England Biolabs) for 2h at 37 C. The fragments were purified using Qiaquick PCR columns (Qiagen), analyzed on an ABI 3130xL genetic analyzer (Applied Biosystems) with peak positions identified by using a set of X-rhodamine (ROX)-labeled MapMarker1000 molecular weight standards (BioVentures). The raw capillary electrophoresis data was processed using Attagraph software (Attagene).

SMILES | outcome | AC50
Clc1cccc(Cl)c1 | inactive | 
CC(C)(c1ccccc1)c1cc(-n2nc3ccccc3n2)c(O)c(C(C)(C)c2ccccc2)c1 | inactive | 
O=[N+]([O-])c1cccc2ccccc12 | inactive | 
CC(C)[C@H](C(=O)OC(C#N)c1cccc(Oc2ccccc2)c1)c1ccc(OC(F)F)cc1 (stereo not given in full) | inactive | 
O=c1oc2ccccc2c(O)c1C(CC(O)c1ccc(-c2ccc(Br)cc2)cc1)c1ccccc1 (stereo not given) | inactive | 
Cc1cc(SCc2sc(-c3ccc(C(F)(F)F)c(F)c3)nc2C)ccc1OCC(=O)O | inactive | 
CCC[N+](CCC)(CCC)CCC | inactive | 
O=CCCl |  | 60.9 µM (active)
Cc1c([N+](=O)[O-])c(C)c([N+](=O)[O-])c(C(C)(C)C)c1[N+](=O)[O-] |  | 100 µM (active)
Clc1ccc(C(Cl)(Cl)Cl)cn1 | inactive | 
CC(=O)CN(CC(C)=O)N=O | inactive | 
O=C(O)C1(c2ccc3c(c2)OC[C@H](Cc2ccc(-c4ccccc4)cc2)[C@H]3O)CCCC1 |  | 6.98 µM (active)
CC(c1ccccc1)(c1ccc(O)cc1)c1ccc(O)cc1 | inactive | 
C[As+](C)(C)CC(=O)[O-] | inactive | 
ClCCN1CCOCC1 | inactive | 
Oc1cccc(-c2ccccc2)c1 |  | 67.7 µM (active)
O=NN1CCCCCCC1 | inactive | 
CCOc1cc(C=O)ccc1O | inactive | 
Cc1ccc(OP(=O)(Oc2ccc(C)cc2C)Oc2ccc(C)cc2C)c(C)c1 | inactive | 
O=S(=O)(Oc1ccc(Cl)cc1)c1ccc(Cl)cc1 |  | 49 µM (active)

SMILES | outcome | AC50
CCCCCCCCCCCCOS(=O)(=O)O | inactive | 
BrCCCCBr | inactive | 
CN(C)c1ccc(N=O)cc1 |  | 7.81 µM (active)
CN(C1CCCCC1)C1CCCCC1 | inactive | 
C=C(C)[C@@H]1CC=C(C=O)CC1 | inactive | 
CC(C)(c1ccc(O)c(-c2ccccc2)c1)c1ccc(O)c(-c2ccccc2)c1 | inactive | 
N#CS | inactive | 
CC1CC(=O)O1 (stereo not given) | inactive | 
Cc1ccc(CCl)cc1 | inactive | 
CCC[CH2][Sn]([Cl])([Cl])[CH2]CCC |  | 0.721 µM (active)
O=S(=O)(C(Cl)(Cl)Cl)C(Cl)(Cl)Cl | inactive | 
CCOC(=O)Cc1ccccc1 | inactive | 
CCC[CH2][Sn]([CH2]CCC)([CH2]CCC)[CH2]CCC | inactive | 
CCN(N=O)C(N)=O | inactive | 
CC(C)CC(C)(c1ccc(O)cc1)c1ccc(O)cc1 | inactive | 
CC(C)(C)c1cc([N+](=O)[O-])cc(C(C)(C)C)c1O |  | 1.77 µM (active)
CCCCOC(C)=O | inactive | 
OC(Cc1ccccc1Cl)(Cn1[nH]cnc1=S)C1(Cl)CC1 (stereo not given) | inactive | 
O=C(NC(=O)c1c(F)cccc1F)Nc1cc(Cl)c(OC(F)(F)C(F)C(F)(F)F)cc1Cl (stereo not given) | inactive | 
C=CC(=O)[O][Sn]([CH2]CCC)([CH2]CCC)[CH2]CCC | inactive | 
